From PubChem BioAssay AID603 (National Center for Advancing Translational Sciences (NCATS), 2007)
The whole screen tested about 71,000 compounds, of which about 180 (0.25%) were called active. Calls come from the whole dose curve; as a rule, active = well fitted curve in the direction sought with a large enough effect; inconclusive = small, poorly fitted or top-dose-only effect; inactive = flat fitted curve, though single readings scatter. Shown is part of a subset that was picked to be rich in actives.

The molecules below were run on DNA polymerase III holoenzyme (E. coli) (assay: qHTS Assay for Inhibitors of DNA Polymerase III Holoenzyme System). Conditions: reconstituted DNA polymerase III holoenzyme replication, biochemical; series mostly up to 57.1 µM; activity change, negative = inhibition: at the top concentration.
Description: NIH Molecular Libraries Screening Centers Network [MLSCN]
NIH Chemical Genomics Center [NCGC]
Assay Provider: Charles McHenry, University of Colorado
E. coli DNA polymerase III holoenzyme complex was assayed for DNA production by fluorescent detection of the double-stranded DNA product with PicoGreen dye. The holoenzyme complex was reconstituted from the following purified protein components: DNA Polymerase III, beta subunit processivity factor, SSB single-stranded DNA binding protein, and Primase. Single-stranded, circular M13Gori was used as a substrate with dNTPs and NTPs also supplied to the substrate reagent. Compounds from the NCGC collection were incubated with the holoenzyme mixture for 15 min at room temperature to allow binding to occur, and then the reaction was started by the addition of substrate. After 30 min incubation at room temperature, PicoGreen solution containing EDTA was added to stop the reaction and to visualize the double-stranded DNA produced. Reaction progress was measured in a ViewLux CCD imager in fluorescence intensity mode by using 480 nm excitation and 540 nm emission filter set.
NCGC Assay Protocol Summary:
Buffer. 50 mM Hepes-KOH, pH 7.5, 5 % Glycerol, 0.02% NP40, 30 mM potassium;
glutamate, 1.5 mM Magnesium Acetate, 16 uM TCEP.
Buffer in columns 3 and 4 as negative control (no enzyme).
Substrate solution: 5 uM each dATP, dGTP, dCTP and TTP, 50 uM each GTP, CTP, UTP and 200 uM ATP, 1.4 nM M13gori (final concentrations).
Enzyme: 154 nM SSB, 2 nM Primase, 1 nM Beta, 0.35 nM Pol III (final concentrations).
PicoGreen/EDTA: 10 mM Tris-HCl, 10 mM EDTA, 5 uM PicoGreen (final concentrations).
Control titration: ChemBridge 5805060 (from 10 mM, then 1:2, in duplicate) was pin-transferred to upper half of column 2.
Three uL of holoenzyme mixture were dispensed to 1536-well Greiner black solid bottom plates. Compounds and controls (23 nL) were transferred via Kalypsys PinTool. The plates were incubated for 15 min at room temperature, and then 1 uL of substrate solution was added to start the reaction. After room temperature incubation for 35 minutes, 1 uL of PicoGreen solution was added to each well and the plates were read 480 nm excitation and 540 nm emission using ViewLux (Perkin-Elmer) High-throughput CCD imager and fluorescence protocol settings.
Keywords: NIH Roadmap, MLSCN, MLI, MLSMR, qHTS, NCGC, DNA Polymerase III, DNAPol3, DNAPoly3, DNA replication targets
% is set by controls: 0 for no effect and ±100 for the full control effect.

Activity change, negative = inhibition, inactive:
Oc1ccccc1CNCc1ccccc1O -9.4% [at 11.4 µM]
COc1ccc(CCNC(=O)CCn2c(=O)oc3ccccc32)cc1OC -6.6%
COc1ccccc1-c1c(C)nn2c(C)c(C(C)=O)cnc12 -6.3%
CCc1nnc(NS(=O)(=O)c2ccc(NS(=O)(=O)c3ccccc3)cc2)s1 -14.1%
CC(=O)O[C@]1(C(C)=O)CC[C@@H]2[C@@H]3C=C(C)C4=CC(=O)CC[C@@]4(C)[C@H]3CC[C@]21C 1% [at 25.6 µM]
O=S(=O)(Nc1nccs1)c1ccc2c(c1)OCCO2 7.6%
Cc1cc(C)nc(SCc2ccccc2C#N)n1 -13.8%
O=C(c1ccc(O)cc1)c1ccc(C(=O)O)c(C(=O)O)c1 -2.9%
Cc1cc(=O)oc(C)c1C(=O)NCc1ccc(F)cc1 -6.9%
CCOC(=O)CC1C(=O)NCCN1C(=O)COc1ccc(Br)cc1C (stereo unspecified) -2.6%
COc1ccccc1N1CCN(Cc2ccc(OC)c3ccccc23)CC1 -5.3%
COc1ccc2oc(=O)c(C(=O)O)cc2c1 0.4%
Cc1ccccc1C(=O)O 1.3%
COc1ccc(C)c(Cn2c(-c3nonc3N)nc3ccccc32)c1 3.6%
COC(=O)[C@@]1(Cc2ccc(F)cc2)[C@H]2c3cc(C(=O)N4CCCC4)n(Cc4ccc(OC(F)(F)F)cc4)c3C[C@H]2CN1C(=O)c1ccccc1 -9.3%
c1cncc(-c2nc(N3CCNCC3)c3ccccc3n2)c1 -8.1%
COc1ccc(-n2c(=O)c(-c3cn(C)c4ccccc34)nc3cnc(OC)nc32)cc1 -4%
COc1ccc(NC(=O)N2CC3(CCN(C(=O)c4cccn4C)CC3)C2)cc1 8.4%
OCCNCCCCOc1ccccc1F -4.9% [at 11.4 µM]
COC(=O)[C@@]1(Cc2ccc(F)cc2)[C@@H]2[C@@H](CC(=O)[C@H]2CC(=O)C(=O)N2CCCC2)CN1C(=O)c1ccccc1 -11.1%
Cc1cccc(C(=O)O)c1 7.4%
O=c1cc(-c2ccccc2)[nH]c2nc(Cl)ccc12 -6.8%
CC(C)(C)[Si](OCC[C@@H]1C[C@@]1(C)[C@@H](NP(=O)(c1ccccc1)c1ccccc1)c1ccccc1)(c1ccccc1)c1ccccc1 2.2%
Cc1[nH]c(N)nc(=S)c1CCCNc1ccccc1 -9.5% [at 11.4 µM]
CCOc1ccc(CCNC(=O)C2CCN(c3ccc(N4CCOCC4)nn3)CC2)cc1OCC -4.2%

Potency, active:
Oc1ccc(O)c2c(O)cccc12 15.8 µM
